Only some compounds are listed: those with a hit (about 0.98% of all), similar ones and a draw of the others.
C-LANA FP = inhibitors of KSHV LANA C-terminal domain DNA binding; inhibition, % at 9 µM; MBP-C-LANA/FAM-LBS DNA binding, fluorescence polarization; AID 504423; 340,000 tested, 0.078% active;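 active means highest replicate inhibition at or above 60% at 9 µM, even if other replicates fall short; inactive means all replicates below 60% inhibition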
RTF Ca sens inh = cardiac RTF calcium desensitization. P19429+P45379. IANBD-labeled cardiac RTF, Ca2+ fluorescence. inhibition, % at 7.15 µM. 340,000 tested, 0.12% active;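 active means inhibition above the mean inhibition of all tested compounds plus 3 SD, cut at about 17% in these data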;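 further: assay run at fixed EC70 calcium of 1.6 mM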
Keap1-Nrf2 PPI = Keap1-Nrf2 (human) interaction inhibition; AID 504523; 340,000 tested, 0.15% active; inhibition, % at 9.4 µM; Q14145; Keap1 Kelch-Nrf2 peptide fluorescence polarization, 1536-well; in the data active means inhibition above about 12%;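 further: human Keap1 Kelch domain with fluorescein labeled Nrf2 9mer peptide probe; higher means more block of Keap1 binding to Nrf2 peptide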
Target sequence (Q14145 whole entry, looked up, the tested form may be a part): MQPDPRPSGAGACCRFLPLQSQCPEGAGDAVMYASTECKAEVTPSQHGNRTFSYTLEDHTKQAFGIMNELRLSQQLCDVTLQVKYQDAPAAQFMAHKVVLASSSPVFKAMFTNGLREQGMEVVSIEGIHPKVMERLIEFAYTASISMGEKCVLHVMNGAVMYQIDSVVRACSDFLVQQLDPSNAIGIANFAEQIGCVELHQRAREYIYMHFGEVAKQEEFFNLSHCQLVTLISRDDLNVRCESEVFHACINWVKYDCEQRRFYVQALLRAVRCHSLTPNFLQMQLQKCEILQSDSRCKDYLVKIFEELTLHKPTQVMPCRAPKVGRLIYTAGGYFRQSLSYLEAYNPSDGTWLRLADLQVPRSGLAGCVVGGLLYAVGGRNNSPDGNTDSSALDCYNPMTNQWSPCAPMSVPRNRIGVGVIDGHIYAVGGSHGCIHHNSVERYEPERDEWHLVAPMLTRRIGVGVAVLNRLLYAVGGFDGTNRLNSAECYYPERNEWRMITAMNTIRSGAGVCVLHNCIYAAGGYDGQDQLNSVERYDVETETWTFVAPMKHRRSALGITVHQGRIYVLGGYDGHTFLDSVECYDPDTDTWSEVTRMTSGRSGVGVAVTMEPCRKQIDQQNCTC
RTF Ca sens act = increases calcium sensitivity of human cardiac regulated thin filaments. 340,000 tested, 0.24% active. P19429+P45379. AID 493008. IANBD-labeled TnC RTF fluorescence at EC20 calcium; 0% EC20 calcium, 100% full calcium. activation, % at 7.2 µM;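 active means activation above the mean over all tested compounds plus 3 SD, cut at about 30% in these data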;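 further: rise in fluorescence read as greater calcium sensitivity of cardiac thin filaments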
LANA-H2A inh = blocks KSHV LANA binding to histone H2A/H2B; inhibition, % (no concentration beside the values); 320,000 tested, 0.6% active; cell-free LANA-H2A/H2B peptide, fluorescence polarization; AID 2629; in the data active means inhibition mostly above about 10%, no sharp cut-off; inactive means mostly below about 6.7%
Each line names hits and unclear results; the compound was inactive in the other large screens; ! = not active in a repeat.

COc1ccc(CCNC(=O)c2cc(C)oc2C)cc1OC	none
CN(C)c1ccc(/C=C2\SC(=S)N(Nc3ncc(C(F)(F)F)cc3Cl)C2=O)cc1	RTF Ca sens act 147
CC(=O)Nc1ccccc1C(=O)C(=O)Nc1ccccc1	LANA-H2A inh 4.6
CC(N=C(NC#N)Nc1ccncc1)C(C)(C)C (configuration not stated)	LANA-H2A inh 48!
CN1CCCc2cc3c(C(F)(F)F)cc(=O)oc3nc21	Keap1-Nrf2 PPI inconclusive, RTF Ca sens act 37.7
O=C(Nc1ccccc1C(=O)N/N=C/c1ccco1)c1ccc(Cl)cc1	LANA-H2A inh active
N#Cc1ccc(NC(=O)COc2ccc(-n3cnnn3)cc2)cc1	none
Cc1ccc2cc(C#N)c(NCCNC(=O)C3CCC3)nc2c1C	LANA-H2A inh 53.1
COc1ccc(C(=O)Nc2cc(Cl)ccc2-n2cncn2)c(OC)c1OC	none
CCc1cc(C(=O)c2ccccc2OC)c(N)s1	none
COc1ccccc1C(CNC(=O)c1ccc(S(=O)(=O)N2CCCCC2)cc1)N(C)C (configuration not stated)	LANA-H2A inh active
CCn1cc(CNC(=O)C2CCC(=O)N(C3CCCCCC3)C2)cn1 (configuration not stated)	none
CN(C)c1ccc(/C=C/c2cc[n+](C)cc2)cc1	RTF Ca sens act 47.2
C[C@H]1c2cccc(O)c2C(O)=C2C(=O)C3(O)C(O)=C(C(N)=O)C(=O)[C@@H](N(C)C)[C@@H]3[C@@H](O)[C@@H]21 (some centres not stated)	none
CCCCOC(=O)C1C2CCC(O2)C1C(=O)OCC (configuration not stated)	none (no result: LANA-H2A inh)
CC(C)C[C@H]1CN=C(Nc2ccccc2)N1CC1CCCCCC1	none
O=S(Cc1ccc(Cl)cc1)CC(O)COCc1ccc(Cl)cc1 (configuration not stated)	LANA-H2A inh 19.1
CCCCN(C(=O)C(C)Oc1ccc(Cl)cc1)c1c(N)n(CCCC)c(=O)[nH]c1=O (configuration not stated)	none
COC(CN(C)C(=O)c1ccc(CS(=O)(=O)c2ccccc2C)o1)OC	LANA-H2A inh 13.8
CCc1c(C2(O)CCCCC2)[nH]c2cc(C(F)(F)F)ccc12	none
NS(=O)(=O)c1ccc(CCNC(=O)c2cc3ccccc3oc2=O)cc1	none
C#CCN(C(=O)CC1C(=O)NCCN1C/C=C/c1ccccc1)C1CCCCC1 (configuration not stated)	none
C/C(=N\N=C1/NC(=O)C(C)S1)c1ccc([N+](=O)[O-])cc1 (configuration not stated)	LANA-H2A inh 16
COCCn1c(-c2ccc(F)cc2)nc2cccnc21	none
CCOc1ccccc1OCCNC1CCCC1	LANA-H2A inh 144.9
CC(NC(=O)[C@H](C)NC(=O)[C@@H]1CSC2c3ccccc3C(=O)N21)c1ccccc1 (some centres not stated)	none
CCOC(=O)Nc1nnc(CCc2ccccc2)s1	none
O=C(NCCOc1cccnc1)C1CCC(=O)N(Cc2ccccc2F)C1 (configuration not stated)	none
O=C(/C=C/c1cc[n+](CC(=O)c2ccc3cccc4c3c2CC4)cc1)c1ccc2cccc3c2c1CC3	RTF Ca sens inh 17
COc1ccccc1/C=C/C(=O)OCC(=O)c1cc(C)n(C)c1C	LANA-H2A inh active
Cc1cccc(NC(=O)CN2C(=O)N/C(=C\c3ccc(-c4cccc(C(=O)O)c4)o3)C2=O)c1	LANA-H2A inh 113
CCCN1CCC(NC(=O)Nc2ccc(Br)cc2)CC1	LANA-H2A inh 18
CCOc1ccc(NC(=O)C(c2ccccn2)N(C(=O)CCl)c2ccc(F)cc2)cc1 (configuration not stated)	LANA-H2A inh 33
CCOc1ccccc1Nc1nnc(SCC(=O)NC(=O)c2cccn2C)s1	LANA-H2A inh 16
COc1ccccc1N=Cc1c(C)c(C#N)c2[nH]c3ccccc3n2c1=O	RTF Ca sens act 62
COc1cc(OC)cc(C(C)=O)c1	LANA-H2A inh 20
CCOC(=O)C1(Cc2ccccc2)CCN(Cc2cccn2-c2nccs2)CC1	LANA-H2A inh 14.3
CCN(CC(=O)Nc1c(F)cccc1F)C(=O)CCCNC(=O)c1ccc(Cl)cc1	none
CCCCCC/C=N/Nc1nnc(Cc2ccccc2)c(=O)[nH]1	none
Cc1cc(C)cc(C(=O)NC(CC(N)=O)c2ccc(NC3CCCC3)c([N+](=O)[O-])c2)c1 (configuration not stated)	none
